This passage reports outcome and AC50 results from PubChem BioAssay (EPA / NIEHS).

Settings in all cases: mRNA level, 48 h; actives raise or lower the signal
Read-out in assay [1]: Cyclin Dependent Kinase Inhibitor 1A (CDKN1A), CDKN1A (gene 1026)
The assay can be described thus: LTEA_HepaRG_CDKN1A: Life Technologies and Expression Analysis (LTEA) Assay for Cyclin Dependent Kinase Inhibitor 1A (CDKN1A) using HepaRG (AID 2283450). The essentials: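 Differentiated HepaRG cells in serum-free induction medium, exposed 48 h in duplicate to eight half-log concentrations up to 100 uM in 0.5% DMSO. mRNA measured by TaqMan qRT-PCR, normalized to ACTB, GAPDH, POLR2A; bidirectional fit versus DMSO.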

Read-out in assay [2]: Cyclin D1 (CCND1), CCND1 (gene 595)
The assay can be described thus: LTEA_HepaRG_CCND1: Life Technologies and Expression Analysis (LTEA) Assay for Cyclin D1 (CCND1) using HepaRG (AID 2283451). In outline:
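Differentiated HepaRG cells exposed 48 h in serum-free induction medium to eight half-log concentrations from 100 uM top, 0.5% DMSO, duplicates. CCND1 mRNA measured by Fluidigm TaqMan qRT-PCR, normalised to ACTB, GAPDH, POLR2A; bidirectional fit.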

Read-out in assay [3]: flavin-containing dimethylaniline monooxygenases 3 (FMO3), FMO3 (gene 2328)
The assay can be described thus: LTEA_HepaRG_FMO3: Life Technologies and Expression Analysis (LTEA) Assay for flavin-containing dimethylaniline monooxygenases 3 (FMO3) using HepaRG (AID 2283453).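 On AC50: FMO3 transcript by TaqMan qRT-PCR normalized to ACTB GAPDH and POLR2A.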 In outline: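 HepaRG, 48 h exposure, 8-pt half-log series from 100 uM, 0.5% DMSO vehicle, duplicates; FMO3 transcript by Fluidigm TaqMan qRT-PCR, housekeeping-normalized; gain/loss fit vs DMSO.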

Read-out in assay [4]: Cytochrome P450 (CYP1A1), CYP1A1 (gene 1543)
The assay can be described thus: LTEA_HepaRG_CYP1A1: Life Technologies and Expression Analysis (LTEA) Assay for Cytochrome P450 (CYP1A1) using HepaRG (AID 2283454). The essentials:
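Differentiated human HepaRG cells, after 48 h plating, exposed in duplicate for 48 h in serum-free induction medium to 8 half-log concentrations up to 100 uM in 0.5% DMSO. CYP1A1 mRNA by qRT-PCR, normalized to ACTB/GAPDH/POLR2A; bidirectional fit versus DMSO.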

Read-out in assay [5]: CFLAR gene, CFLAR (gene 8837)
The assay can be described thus: LTEA_HepaRG_CFLAR: Life Technologies and Expression Analysis (LTEA) Assay for CFLAR gene using HepaRG (AID 2283455). In outline: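 HepaRG cells were plated for 48 h, switched to serum-free induction medium, then exposed in duplicate for 48 h to 8 concentrations (top 100 uM, half-log steps, 0.5% DMSO). CFLAR mRNA was measured by qRT-PCR, normalized to ACTB, GAPDH and POLR2A.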

Read-out in assay [6]: Forkhead box O1 (FOXO1), FOXO1 (gene 2308)
Description: LTEA_HepaRG_FOXO1: Life Technologies and Expression Analysis (LTEA) Assay for Forkhead box O1 (FOXO1) using HepaRG (AID 2283456). In outline: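 Differentiated human HepaRG cells in serum-free induction medium were exposed in duplicate for 48 h to eight half-log concentrations (top 100 uM, 0.5% DMSO). FOXO1 mRNA was measured by TaqMan qRT-PCR, normalised to ACTB, GAPDH and POLR2A, and fitted bidirectionally against DMSO.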

Read-out in assay [7]: growth arrest and DNA damage 45 (GADD45A), GADD45A (gene 1647)
Description: LTEA_HepaRG_GADD45A: Life Technologies and Expression Analysis (LTEA) Assay for growth arrest and DNA damage 45 (GADD45A) using HepaRG (AID 2283458). The essentials:
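Differentiated HepaRG cells were exposed in duplicate for 48 h in serum-free induction medium to 8-point half-log concentrations up to 100 uM in 0.5% DMSO. GADD45A mRNA was measured by TaqMan qRT-PCR, normalized to ACTB, GAPDH and POLR2A, with bidirectional fitting versus DMSO.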

Read-out in assay [8]: Forkhead box O3 (FOXO3), FOXO3 (gene 2309)
Description: LTEA_HepaRG_FOXO3: Life Technologies and Expression Analysis (LTEA) Assay for Forkhead box O3 (FOXO3) using HepaRG (AID 2283459). The essentials:
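Differentiated human HepaRG cells in serum-free induction medium were exposed in duplicate for 48 h to eight half-log concentrations up to 100 uM in 0.5% DMSO. FOXO3 mRNA was quantified by qRT-PCR, normalized to ACTB, GAPDH and POLR2A, with bidirectional fitting versus DMSO.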

Read-out in assay [9]: ABC Transporter (ABCB1), ABCB1 (gene 5243)
Description: LTEA_HepaRG_ABCB1: Life Technologies and Expression Analysis (LTEA) Assay for ABC Transporter (ABCB1) using HepaRG (AID 2283460). In outline:
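Differentiated human HepaRG cells, plated 48 h then switched to serum-free induction medium, were exposed in duplicate to eight half-log concentrations up to 100 uM in 0.5% DMSO for 48 h. ABCB1 mRNA was measured by TaqMan qRT-PCR, normalized to ACTB/GAPDH/POLR2A.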

Read-out in assay [10]: growth arrest and DNA damage 45 (GADD45B), GADD45B (gene 4616)
Description: LTEA_HepaRG_GADD45B: Life Technologies and Expression Analysis (LTEA) Assay for growth arrest and DNA damage 45 (GADD45B) using HepaRG (AID 2283461). In outline:
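Differentiated human HepaRG cells in serum-free induction medium exposed 48 h in duplicate to eight concentrations, top 100 uM, half-log steps, 0.5% DMSO. GADD45B mRNA by TaqMan qRT-PCR, normalized to ACTB, GAPDH, POLR2A; bidirectional fit versus DMSO.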

Read-out in assay [11]: ABC Transporter (ABCC3), ABCC3 (gene 8714)
Description: LTEA_HepaRG_ABCC3: Life Technologies and Expression Analysis (LTEA) Assay for ABC Transporter (ABCC3) using HepaRG (AID 2283462). In outline:
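Differentiated human HepaRG cells exposed 48 h in serum-free induction medium, 0.5% DMSO vehicle, 8-point half-log series to 100 uM in duplicate. ABCC3 mRNA by qRT-PCR, normalised to ACTB, GAPDH, POLR2A; bidirectional fit vs DMSO.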

Read-out in assay [12]: ABC Transporter (ABCB11), ABCB11 (gene 8647)
The assay can be described thus: LTEA_HepaRG_ABCB11: Life Technologies and Expression Analysis (LTEA) Assay for ABC Transporter (ABCB11) using HepaRG (AID 2283463). The essentials:
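Differentiated human HepaRG cells were exposed for 48 h in serum-free induction medium to eight half-log concentrations up to 100 uM in 0.5% DMSO. ABCB11 mRNA was quantified by qRT-PCR, normalized to ACTB, GAPDH and POLR2A, and fitted bidirectionally versus DMSO.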

Read-out in assay [13]: ABC Transporter (ABCC2), ABCC2 (gene 1244)
Description: LTEA_HepaRG_ABCC2: Life Technologies and Expression Analysis (LTEA) Assay for ABC Transporter (ABCC2) using HepaRG (AID 2283464). The essentials:
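Differentiated HepaRG cells in serum-free induction medium exposed 48 h to eight half-log concentrations up to 100 uM, 0.5% DMSO, in duplicate. ABCC2 mRNA measured by qRT-PCR (TaqMan, Fluidigm), normalized to ACTB, GAPDH and POLR2A. Fitted in both directions against DMSO.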

Read-out in assay [14]: Broad substrate specificity ATP-binding cassette transporter ABCG2 (Homo sapiens) (UniProt Q9UNQ0)
Description: LTEA_HepaRG_ABCG2: Life Technologies and Expression Analysis (LTEA) Assay for ABC Transporter (ABCG2) using HepaRG (AID 2283465). The essentials: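 Differentiated HepaRG cells in serum-free induction medium were exposed for 48 h, in duplicate, to eight half-log concentrations up to 100 uM in 0.5% DMSO. ABCG2 mRNA was measured by TaqMan qRT-PCR, normalized to ACTB, GAPDH and POLR2A, and fitted bidirectionally versus DMSO.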

Read-out in assay [15]: ATP-citrate lyase (ACLY), ACLY (gene 47)
The assay can be described thus: LTEA_HepaRG_ACLY: Life Technologies and Expression Analysis (LTEA) Assay for ATP-citrate lyase (ACLY) using HepaRG (AID 2283466). In outline: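 Differentiated human HepaRG cells in serum-free induction medium exposed 48 h, in duplicate, to eight half-log concentrations from 100 uM top in 0.5% DMSO; ACLY mRNA measured by qRT-PCR, normalized to ACTB, GAPDH, POLR2A, fitted bidirectionally versus DMSO.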

Read-out in assay [16]: Peroxisomal acyl-coenzyme A oxidase 1 (ACOX1) gene, ACOX1 (gene 51)
Description: LTEA_HepaRG_ACOX1: Life Technologies and Expression Analysis (LTEA) Assay for Peroxisomal acyl-coenzyme A oxidase 1 (ACOX1) gene using HepaRG (AID 2283467). The essentials:
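Differentiated human HepaRG cells were exposed in duplicate for 48 h in serum-free induction medium to eight half-log concentrations up to 100 uM in 0.5% DMSO. ACOX1 mRNA was then quantified by TaqMan qRT-PCR, normalized to ACTB, GAPDH and POLR2A.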

Read-out in assay [17]: catalase (CAT), CAT (gene 847)
Description: LTEA_HepaRG_CAT: Life Technologies and Expression Analysis (LTEA) Assay for catalase (CAT) using HepaRG (AID 2283452). The essentials:
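Differentiated HepaRG cells in serum-free induction medium were dosed 48 h in duplicate, eight half-log concentrations from 100 uM in 0.5% DMSO. Transcript measured by TaqMan qRT-PCR, normalised to ACTB/GAPDH/POLR2A, fitted bidirectionally against DMSO.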

Read-out in assay [18]: Alkaline Phosphatase, Placental (ALPP) gene, ALPP (gene 250)
The assay can be described thus: LTEA_HepaRG_ALPP: Life Technologies and Expression Analysis (LTEA) Assay for Alkaline Phosphatase, Placental (ALPP) gene using HepaRG (AID 2283468). In outline:
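HepaRG cells plated 48 h, then exposed in duplicate for 48 h in serum-free induction medium to 8-point half-log series from 100 uM in 0.5% DMSO. ALPP mRNA by TaqMan qRT-PCR, normalized to ACTB/GAPDH/POLR2A; bidirectional fit versus DMSO.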

SMILES strings stand for the structures. The source made the active and inactive calls. How the source made its calls: active means hit-call score of the fitted dose curve at least 0.9, where 1 is the maximum; inactive means score below 0.9.

Chain of Broad substrate specificity ATP-binding cassette transporter ABCG2 (Homo sapiens) (Q9UNQ0 whole entry, looked up): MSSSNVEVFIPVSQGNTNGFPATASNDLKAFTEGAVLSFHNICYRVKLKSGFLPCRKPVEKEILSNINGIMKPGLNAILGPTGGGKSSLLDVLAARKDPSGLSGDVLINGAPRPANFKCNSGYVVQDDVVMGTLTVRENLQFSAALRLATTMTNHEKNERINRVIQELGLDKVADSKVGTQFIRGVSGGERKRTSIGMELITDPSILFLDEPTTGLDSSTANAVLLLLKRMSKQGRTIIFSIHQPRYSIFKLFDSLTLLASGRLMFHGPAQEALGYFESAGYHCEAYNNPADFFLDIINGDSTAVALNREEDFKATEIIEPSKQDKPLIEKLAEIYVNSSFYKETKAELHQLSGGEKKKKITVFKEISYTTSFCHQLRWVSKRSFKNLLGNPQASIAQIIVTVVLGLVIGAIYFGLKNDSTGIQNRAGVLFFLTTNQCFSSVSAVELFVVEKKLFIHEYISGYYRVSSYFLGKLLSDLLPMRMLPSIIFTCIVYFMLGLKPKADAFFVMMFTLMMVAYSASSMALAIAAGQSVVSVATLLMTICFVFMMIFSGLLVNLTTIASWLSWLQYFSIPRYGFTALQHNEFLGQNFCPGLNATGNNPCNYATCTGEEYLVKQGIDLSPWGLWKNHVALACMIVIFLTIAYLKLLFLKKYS

As to `CSc1ccc(Oc2ccc(S(N)(=O)=O)cc2CN(C)C)cc1C`, the call in [1], in assay [2], in [5], in [6], in assay [7] and in assay [8] was inactive. Further, the molecule was classed as inactive in assay [9], in assay [10], in assay [13], in [14], in assay [15] and in assay [16]. The half-maximal activity concentration (AC50) is 77.7 µM (active) in [3], 69.8 µM (active) in assay [4], 81.5 µM (active) in assay [11] and 84.6 µM (active) in assay [12].
With `N[C@@H](Cc1c[nH]c2ccccc12)C(=O)O`, the result in [2], in assay [17], in assay [3], in assay [5], in [6] and in [7] was inactive. Also, the molecule was classed as inactive in assay [8], in assay [9], in [10], in [11], in [12] and in assay [13]. Further, the molecule was classed as inactive in [14], in [15], in assay [16] and in assay [18]. The AC50 in assay [4] was 10.9 µM (active).

For orientation: AC50 means the concentration at which the activity in the assay is half-maximal.
